ELG1 DNA repair: qHTS screen for small molecules that inhibit ELG1-dependent DNA repair in human embryonic kidney (HEK293T) cells expressing luciferase-tagged ELG1; Potency, µM (top dose mostly 46.1 µM), actives largely listed as inhibitors; 330,000 compounds, 2.3% hits; HEK293T ELG1-luciferase reporter, luminescence, 16 h; DNA damage induced by 5-fluorouridine; further: nearly all actives have a fitted effect of over 55% in size
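5-Fluorouridine DNA damage + compound/DMSO, 2,000 cells/well, 16 h, 37 °C/5% CO2. ONE-Glo, 30 min RT, luminescence. Readout = decrease in reporter signal.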
DT40 TDP1 CPT: qHTS for Inhibitors of human tyrosyl-DNA phosphodiesterase 1 (TDP1): qHTS in cells in presence of CPT; AID 686979, 2013; Potency, µM (series often up to 46.2 µM), most hits filed as inhibitors; 420,000 compounds, 12% hits; chicken DT40 Tdp1-/-;hTDP1 cells + 20 nM CPT, ATP luminescence, 48 h; further: nearly all actives have a fitted effect of over 55% in size
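Chicken DT40 Tdp1-/- cells stably complemented with human TDP1 were seeded at 400 cells/well in medium containing 20 nM camptothecin, exposed to pin-transferred compounds, and grown at 37 °C for at least 48 hr. Viability was read as ATP luminescence.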
IL-1B inflam inh: qHTS for Inhibitors of Inflammasome Signaling: IL-1-beta AlphaLISA Primary Screen | THP-1 LPS/ATP IL-1B secretion, AlphaLISA, 16 h; hits give low values | activity change, % at 57.5 µM | 360,000 compounds, 4.7% hits | AID 743279, 2014; in the data active means activity change below about -50%; inconclusive means mostly about -30% to -49%
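Secreted IL-1B measured by AlphaLISA bead assay after 16 h compound exposure of THP-1 cells; compounds (final up to 57.5 uM) added 1 h before LPS (250 ng/mL) and ATP (1.25 mM) stimulation; lower signal means less secretion.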
DT40 TDP1 no CPT: qHTS for Inhibitors of human tyrosyl-DNA phosphodiesterase 1 (TDP1): qHTS in cells in absence of CPT. Potency, µM (highest dose often 46.2 µM), usual class: inhibitors. 420,000 compounds, 15% hits. DT40 Tdp1-/- hTDP1 cells, no CPT, ATP luminescence, 48 h; further: nearly all actives have a fitted effect of over 55% in size
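No-CPT arm: Tdp1-/-;hTDP1 DT40 cells (400/well) plus compounds, incubated ≥48 hr at 37 °C. Readout CellTiter-Glo luminescence.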
HT1080 IDH1KD tx: qHTS for induction of synthetic lethality in tumor cells producing 2HG: qHTS for the HT-1080-IDH1KD cell line; HT-1080 IDH1 knockdown viability, ATP luminescence, 48 h; Potency, µM (highest dose often 46.1 µM), actives largely listed as cytotoxic; 360,000 compounds, 2% hits; AID 686971, 2013
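Assay cells: HT-1080 with IDH1 knockdown, 750 per well, RPMI/5% FBS. Exposure: 48 h at 37 °C following 2 h pre-incubation. Read: CellTiter-Glo luminescence; fitted concentration-response, curve class assigned.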
HT1080NT lethal: qHTS for induction of synthetic lethality in tumor cells producing 2HG: qHTS for the HT-1080-NT fibrosarcoma cell line. Potency, µM (series often up to 46.1 µM), hits mostly cytotoxic. HT-1080-NT fibrosarcoma viability, CellTiter-Glo ATP luminescence, 48 h. AID 686970, 2013. 360,000 compounds, 1.6% hits;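 further: NT is the 2HG producing partner of a matched IDH1 knockdown line; nearly all actives have a fitted effect of over 55% in size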
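HT-1080-NT fibrosarcoma cells (2HG-overproducing), 750 cells/well in RPMI with 5% FBS, dosed after 2 h and incubated 48 h at 37C. CellTiter-Glo luminescence normalized to DMSO and no-cell wells; concentration-response curves fitted and classed.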
A number is an active result; – = inactive; ? = inconclusive; · = no result shown; ! = not active in a repeat; [ ] = another dose, or the depositor's remark. Sampled rows, rich in hits. Any-hit rate of the full collection: about 19%. Unless noted, the call rests on the fitted dose curve; in most records, active means well fitted curve in the direction sought with a large enough effect; inconclusive means small, poorly fitted or top-dose-only effect, or another doubt; inactive means no such curve, though single readings can be large; an effect the other way counts as inactive or inconclusive.

SMILES | ELG1 DNA repair | DT40 TDP1 CPT | IL-1B inflam inh | DT40 TDP1 no CPT | HT1080 IDH1KD tx | HT1080NT lethal
CN(C)c1ccc(-c2csc(C(C)(O)c3ccccc3)n2)cc1 (stereo unspecified) | · | 14.6µM | – | 16.4µM | ? | –
CCOC(=O)c1cnc2c(C)c(C)ccc2c1NCCN1CCOCC1 | ? | ? | ? | ? | – | –
Cc1ccc(OCC(=O)N2CCN(S(C)(=O)=O)CC2)cc1 | – | – | – | – | – | –
Cc1cccc(NC(=S)NN(Cc2ccccc2)c2ccccc2)c1C | – | 25µM | – | 16µM | – | –
CCn1cc(CN2CCC(n3nccc3NC(=O)CCc3ccccc3)CC2)cn1 | – | – | – | – | – | –
COc1ccc(-c2c(-c3cc(OC)cc(OC)c3)n(C)c3ccc(-c4ccc(OC)cc4F)cc23)cc1 | – | ? | – | ? | – | –
COc1ccc(Nc2nc(N3CCN(S(=O)(=O)N(C)C)CC3)nc3ccccc23)cc1 | ? | 12µM | – | 8.2µM | – | –
COc1ccc2oc(=Nc3ccccc3)c(-c3nc4ccccc4[nH]3)cc2c1 | ? | 10.3µM | – | ? | – | –
COC(=O)Cc1c[nH]c2cccc(OCC(O)CN(Cc3ccc([N+](=O)[O-])cc3)C(C)(C)C)c12 (stereo unspecified) | ? | ? | – | 18µM | – | –
COCCCNC(=O)c1ccc(Cn2c(=O)c3ccccc3n(Cc3ccccc3C#N)c2=O)cc1 | ? | 16µM | – | ? | ? | ?
O=C(NCCCN1CCOCC1)NC1CCCCC1 | – | – | – | ? | – | –
COc1ccc(C2=C/C(=C\c3cccc(OC(C)=O)c3)C(=O)O2)cc1 | – | ? | – | ? | – | –
CCC(C)NC(=O)CSc1nc2cc(S(=O)(=O)N3CCOCC3)ccc2n1CC (stereo unspecified) | – | – | – | – | – | –
CCOc1ccc2[nH]c(=O)c(CN(Cc3ccccc3OC)C(=O)c3ccccc3)cc2c1 | ? | 6.5µM | – | 3.3µM | ? | –
CC1=Nc2cc(C(=O)N3CCCCC3)ccc2Sc2ccc(C)cc21 | – | – | – | ? | – | –
Cc1ccc(-c2nc(NCc3cccnc3)c3ccccc3n2)cc1 | ? | – | -76.2 | – | – | –
Cc1cccc(-c2cc3nc4c(c(N5CCCC(O)C5)n3n2)CCC4)c1 (stereo unspecified) | 16µM | ? | · | 26µM | ? | ?
O=C(Nc1ccc(C(=O)N2CCCC2)cc1)Nc1ccc(Cl)cc1Cl | – | – | – | – | – | –
Cn1nc(C2CC2)cc1NC(=O)C1(C)CCN1C(=O)CCc1ccccc1 (stereo unspecified) | · | – | – | – | – | –
COc1cccc(Nc2ncc3nc(-c4ccc(Cl)cc4)c(=O)n(C4CC4)c3n2)c1 | · | – | · | – | · | ·
N/C(CCS(=O)(=O)c1ccc(Cl)cc1)=N\OC(=O)c1ccccc1Cl | – | – | -51.2 | ? | ? | ?
Cc1cc(Cl)ccc1NC(=S)NCCC(c1ccccc1)c1ccccc1 | ? | 16µM | – | 16µM | ? | ?
Cc1ccc(S(=O)(=O)NCCC2=CCCCC2)cc1 | – | – | – | – | – | –
C=C[C@H](CC(C)C)N(Cc1ccccc1)S(=O)(=O)N(Cc1ccc(OC)cc1)[C@H](C=C)CC(C)C | – | ? | – | 13µM | – | –
Cn1cc(-c2nc3cnc(Oc4ccccc4)nc3n(CCC#N)c2=O)c2ccccc21 | · | – | · | – | · | ·
O=C(/C=C/c1ccc(Cl)cc1Cl)Nc1ccncc1 | ? | ? | – | 14.6µM | – | –
CCCCCCCC(=O)OCC(O)CO (stereo unspecified) | – | – | – | – | – | –
O=C(/C=C/c1ccncc1)c1ccc2c(c1)OCCO2 | ? | ? | -98 | 15µM | 18µM | ?
CN1CCN(C(c2cccc(C(F)(F)F)c2)c2nnnn2Cc2ccccc2)CC1 (stereo unspecified) | – | – | -54 | ? | ? | ?
COc1ccc(NC(=O)Cn2cnc3c(nc4n3CCCCC4)c2=O)cc1Cl | · | – | · | – | · | ·
